High-throughput results: PubChem BioAssay, National Center for Advancing Translational Sciences (NCATS)
IL1B secr inh: blocks inflammasome-driven IL-1 beta release. THP-1 LPS/ATP IL-1B secretion, AlphaLISA, 16 h; active compounds read low. activity change, % at 57.5 µM. 360,000 tested, 4.7% active; in the data active means activity change below about -50%; inconclusive means mostly about -30% to -49%
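THP-1 cells pretreated 1 hr with compounds (up to 57.5 uM final), then stimulated with LPS (250 ng/mL final) plus ATP (1.25 mM final); secreted IL-1B measured by AlphaLISA after 16 hr, decreased signal indicating inhibition.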
HT1080 IDH1KD tx: HT-1080 IDH1 knockdown cell toxicity (counter line). HT-1080 IDH1 knockdown viability, ATP luminescence, 48 h. Potency, µM (doses to about 46.1 µM), inactives show top-dose activity, negative = toxicity, most hits filed as cytotoxic. AID 686971. 360,000 tested, 2% active;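 further: potency means the concentration at half of the fitted maximal effect; 0% = DMSO wells and -100% = cell-free medium wells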
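Luminescent ATP read-out (CellTiter-Glo, 10 min at room temperature) after 48 h compound exposure at 37 °C gave viability of IDH1-knockdown HT-1080 cells. Activity was normalised to DMSO and cell-free wells, then fitted as concentration-response curves.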
TDP1 cell noCPT: qHTS for Inhibitors of human tyrosyl-DNA phosphodiesterase 1 (TDP1): qHTS in cells in absence of CPT; 420,000 tested, 15% active; DT40 Tdp1-/- hTDP1 cells, no CPT, ATP luminescence, 48 h; AID 686978, 2013; Potency, µM (highest dose often 46.2 µM), for inactives: at the top dose activity change, negative = growth inhibition, usual class: inhibitors; further: potency means the concentration at half of the fitted maximal effect; nearly all actives have a fitted effect of over 55% in size
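Growth kinetics read by CellTiter-Glo luminescence after ≥48 hr at 37 °C. Cells: DT40 Tdp1-/- stably carrying human TDP1, 400 per well, compound exposure in the absence of CPT (DMSO vehicle).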
TDP1 cell CPT: DT40-hTDP1 cell growth loss with CPT | chicken DT40 Tdp1-/-;hTDP1 cells + 20 nM CPT, ATP luminescence, 48 h | Potency, µM (series often up to 46.2 µM), without a hit: at the top dose activity change, negative = growth inhibition, actives largely listed as inhibitors | 420,000 tested, 12% active | AID 686979; further: potency means the concentration at half of the fitted maximal effect; nearly all actives have a fitted effect of over 55% in size
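Chicken DT40 Tdp1-/- cells complemented with human TDP1, 400 cells/well, exposed to compounds plus 20 nM camptothecin for at least 48 h at 37 C; viability read as ATP content by CellTiter-Glo luminescence.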
ELG1 DNA repair: inhibitors of ELG1-dependent DNA repair in HEK293T cells; Potency, µM (titrated, usually from 46.1 µM), for inactives: top-dose activity change, negative = inhibition, actives largely listed as inhibitors; 330,000 tested, 2.3% active; HEK293T ELG1-luciferase reporter, luminescence, 16 h; DNA damage induced by 5-fluorouridine; further: potency means the concentration at half of the fitted maximal effect; nearly all actives have a fitted effect of over 55% in size
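In this reporter screen, reduction of luminescence relative to DMSO vehicle indicated activity. Compounds and 5-fluorouridine were added together to 2,000 cells per well, incubated for 16 hr at 37 °C, then developed with ONE-Glo.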
HT1080-NT tox: kills 2HG-producing HT-1080-NT fibrosarcoma cells; HT-1080-NT fibrosarcoma viability, CellTiter-Glo ATP luminescence, 48 h; Potency, µM (series often up to 46.1 µM), for the others: at the top dose activity, negative = less viability, usual class: cytotoxic; 360,000 tested, 1.6% active; AID 686970;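 further: NT is the 2HG producing partner of a matched IDH1 knockdown line; potency means the concentration at half of the fitted maximal effect; 0% = DMSO-treated cells and -100% = media-only wells without cells; nearly all actives have a fitted effect of over 55% in size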
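Compounds were tested in concentration-response format on HT-1080-NT cells for 48 hours at 37 degrees C. Cell viability came from CellTiter-Glo luminescence; curves were classified by r2, response magnitude and activity.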
Numbers without * were called inactive; ? = inconclusive; nt = not tested or not shown; [ ] = remark or other dose. Sampled rows, rich in hits. Any-hit rate of the full collection: about 19%. Unless noted, the call rests on the fitted dose curve; in most records, active means well fitted curve in the direction sought with a large enough effect; inconclusive means small, poorly fitted or top-dose-only effect, or another doubt; inactive means no such curve, though single readings can be large; an effect the other way counts as inactive or inconclusive. Unless noted, on the % scale 0 is the no-effect control and ±100 the full control effect.

SMILES | IL1B secr inh | HT1080 IDH1KD tx | TDP1 cell noCPT | TDP1 cell CPT | ELG1 DNA repair | HT1080-NT tox
CCNC(=O)c1ccccc1-c1nc(-c2ccccc2OC)no1 | 0.0 | -0.3% | ? | -22.8% | 0.0% | 2.3%
COCCN(Cc1ccccc1)C(=O)c1cccc(S(=O)(=O)N2CCN(c3ccccc3)CC2)c1 | -5.5 | -2.0% | 16.4µM* | ? | 14.6µM* | -3.7%
COc1ccc(C2=NOC(Cn3nc(C(=O)NCc4ccco4)cc3-c3ccccc3)C2)cc1 (stereo not drawn) | -27.0 | -1.9% | 16.4µM* | ? | ? | -2.8%
CS(=O)(=O)c1ccc(-c2cc(NC=O)c3ncc(-c4ccc(F)cc4)n3c2)cc1 | -13.7 | ? | 23.1µM* | 23.1µM* | nt | ?
COc1c(OC(C)=O)ccc(/C=C/c2ccc3cccc(OC)c3n2)c1[N+](=O)[O-] | -84.5* | ? | 18.4µM* | 25.9µM* | ? | ?
Nc1ncc(-c2ccccc2)n1CC1CCCO1 (stereo not drawn) | -25.6 | -2.2% | 18.4µM* | ? | 9.8% | -2.5%
COc1ccc2c(C)c(CC(=O)N3CCN(C(=O)C4COc5ccccc5O4)CC3)c(=O)oc2c1 (stereo not drawn) | -6.3 | -1.8% | ? | -25.0% | 23.1µM* | -8.9%
CC(CC(=O)N1CCN(C(=O)c2ccccc2)CC1)c1ccccc1 (stereo not drawn) | 8.1 | 15.0% | -2.3% | 6.5% | -10.9% | 16.9%
Cc1ccccc1C(=O)N1CCC(C(=O)Nc2ccc(C(C)C)cc2)CC1 | 42.1 | -12.7% | 5.17µM* | 7.31µM* | 11.8% | 0.0%
COc1ccc(OC)c(/C=C/C(=O)Oc2ccc(C(C)=O)cc2)c1 | -4.8 | 10.4% | -25.3% | -2.9% | -11.4% | 10.9%
COCCNC(=O)Cn1c(=O)n(Cc2ccco2)c(=O)c2ccccc21 | -6.3 | 11.7% | 2.0% | 6.4% | 9.1% | -0.7%
CC(C)Oc1ccc(CNC(=O)c2ccc(NC(=O)c3nsc4ccccc34)cc2)cc1 | nt | nt | 18.4µM* | 20.6µM* | nt | nt
O=c1cc(CN2CCN(c3cccc(Cl)c3)CC2)c2cc(O)c(-c3ccccc3)cc2o1 | 26.5 | 0.2% | 18.4µM* | 13µM* | -6.8% | -3.4%
Cc1cc(C)cc(N2C(=O)N(CC(=O)c3ccc(Br)cc3)c3ccccc3S2(=O)=O)c1 | nt | nt | -18.3% | -4.2% | nt | nt
O=c1cc(-c2ccccc2)[nH]n1-c1ccccc1 | -15.9 | ? | ? | ? | nt | ?
C#CC(=O)N(c1ccc(OC)c(OC)c1)C(C(=O)NC1CCCC1)c1cccs1 (stereo not drawn) | -105.6* | 0.581µM* | 0.651µM* | 0.731µM* | ? | 0.116µM*
CCOc1ccc(NC(=O)c2cc(S(=O)(=O)N3CCOCC3)cn2C)cc1 | 0.7 | 0.2% | -0.6% | 19.0% | 8.5% | 12.6%
COc1ccc(C(=O)/C=C/c2cn(CC(O)CN3CCc4ccccc43)c3ccccc23)cc1OC (stereo not drawn) | nt | nt | 4.11µM* | 3.26µM* | nt | nt
CC1CCN(S(=O)(=O)c2cccc(C(=O)N3CCN(c4ccc(F)cc4)CC3)c2)CC1 | -13.6 | -22.6% | ? | 14.6µM* | -10.8% | ?
CN(C)c1ncc2nc(-c3ccc(F)cc3)c(=O)n(C)c2n1 | nt | nt | 4.8% | -0.2% | nt | nt
CCn1cc(S(=O)(=O)c2cccc(C)c2)c(=O)c2cc(F)c(N3CCCC(C)C3)cc21 (stereo not drawn) | nt | nt | -6.5% | ? | nt | nt
CC(C)CC(NC(=O)OC(C)(C)C)c1cn([C@@H](Cc2cc3ccccc3[nH]2)C(=O)N2CCN(C(=O)OC(C)(C)C)CC2)nn1 (stereo partly drawn) | ? | -5.2% | 18.4µM* | 18.4µM* | ? | -1.7%
CCc1ccc(OCc2nc(-c3ccc(OC)c(OC)c3)no2)c(Br)c1 | nt | nt | ? | -26.5% | nt | nt
O=[N+]([O-])c1ccc(Cl)c(-c2ccc(/C=N/c3c(-c4ccco4)nc4ccccn34)o2)c1 | 1.7 | -1.0% | ? | -27.9% | 1.0% | -0.5%
Cc1[nH]c2ccccc2c1C(=O)CSc1nc2ncc(Cl)cc2[nH]1 | 30.2 | ? | ? | 13µM* | -5.8% | -12.0%
SMILES | IL1B secr inh | HT1080 IDH1KD tx | TDP1 cell noCPT | TDP1 cell CPT | ELG1 DNA repair | HT1080-NT tox
Cc1oc(-c2ccc(Cl)cc2)nc1CN1CCC(C(=O)NCc2cccs2)CC1 | -53.9* | ? | ? | ? | ? | 20.6µM*
Cc1cn2c(=O)cc(COC(=O)COc3ccccc3C)nc2s1 | nt | nt | -0.9% | -4.9% | nt | nt
COc1ccc(Cn2nnnc2C(CC(C)C)N2CCN(c3ccccc3)CC2)cc1 (stereo not drawn) | -3.4 | 2.5%[9.24 µM] | 14.6µM* | 18.4µM* | ? | -4.9%
Cc1onc(-c2ccccc2)c1C(=O)NNC(=O)c1ccccc1Br | -13.7 | 9.5% | 1.6% | -6.4% | 8.3% | 10.2%
Cc1ccc([N+](=O)[O-])cc1N=C1C(=O)Nc2ccccc21 | -88.6* | ? | -29.8% | -20.3% | ? | -28.6%
CCOc1ccc(-n2c(=S)sc3c(=O)[nH]c(SCC(=O)N4CCC(C)CC4)nc32)cc1 | 20.4 | 9.8% | ? | -26.0% | -10.0% | -0.4%
CCOc1ccc(/C=C2\SC(=S)N(CC(=O)NCCCN3CCOCC3)C2=O)cc1 | -13.4 | -0.2% | -3.2% | 3.6% | ? | -17.9%
CSCc1ccc(C(=O)N2CCC(N3CCC(C(=O)NC(C)C)CC3)CC2)o1 | -7.0 | 4.4% | -1.2% | 4.8% | 3.5% | 3.3%
O=C(c1ccc(OC2CCN(C/C=C/c3ccccc3)CC2)cc1)N1CCCCC1 | ? | -5.8% | ? | ? | -6.9% | -21.3%
O=C(c1ccccc1)c1ccc2nc(-c3ccco3)c(-c3ccco3)nc2c1 | -18.4 | 18.4µM* | 20.6µM* | 20.6µM* | ? | ?
